Growth data for 37 compounds are collected here from PubChem BioAssay (NCI).

About 83,000 compounds went through this panel and 20% of them were active in at least one assay; those are over-represented in the sample as a whole.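 Treatment: one concentration, 48 hours, 96-well format. Scoring: percent growth, with anything below 10 considered active.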 Values without a mark were called inactive. Activity calls are given as the source filed them.

The subject of this experiment is HL-60(TB) leukemia. In words: NCI-60 one-dose screen, 48 h (100 = growth as untreated, 0 = no growth, -100 = all killed). As to conditions: 10 µM unless noted.

Consider `Cc1cn(C2CCCCC2)c(=O)[nH]c1=O`, for which the growth was 96.7%.

Take `CCCCc1oc2ccccc2c1C(=O)c1cc(I)c(OCCN(CC)CC)c(I)c1`: the growth was -62.9% (active).

In the case of `Fc1ccc(NCc2nnc(-c3ccc(Cl)cc3)o2)cc1`, the growth was 69.5%.

Turning to `N=S(=O)(NC(=O)c1ccc(Cl)cc1Cl)c1ccc(Br)s1` (configuration not stated), the growth was 96.8%.

For the compound `COc1ccc(C(O)c2cc3c(N)c(C(=O)Nc4cccc(OC)c4)sc3nc2C)cc1` (configuration not stated), the growth is -55.9% (active).

With `CC(=O)c1c(C)[nH]c(-c2nc3ccc(N4CCN(C)CC4)cc3[nH]2)c1-c1ccccc1`, the growth was 4.85% (active).

For the compound `C[N+](C)=c1ccc2nc3c(cc(NCCCNc4cc5oc6cc(=[N+](C)C)ccc-6nc5c5ccccc45)c4ccccc43)oc-2c1`, the growth was -7.2% (active).

Consider `COc1ccc(OC)c(-c2c(C#N)c(-c3ccc(Cl)cc3)nc3c2c(-c2ccccc2)nn3-c2ccccc2)c1`, for which the growth was 99%.

Turning to `O=C(O)Cc1ccc(O)c(O)c1`, the growth is 82.1%.

In the case of `CCOC(=O)c1cc(C(=O)c2cc(OC)cc(OC)c2)n2ccccc12`, the growth is -13.9% (active).

Consider `CN1CCN(c2ccc3nc(/N=C/c4ccc5sc(-c6ccc([N+](=O)[O-])cc6)nc5c4)sc3c2)CC1`, for which the growth was 109%.

Take `Cc1ncc([N+](=O)[O-])n1CCOc1ccc(C(=O)/C=C/c2ccc(C(F)(F)F)cc2)cc1`: the growth was 54.3%.

As to `C(=C(\C1=NCCN1)n1ccc2ccccc21)/c1ccccc1`, the growth was 96.8%.

Regarding `Cc1ccc(N2C(=O)CCC2=O)cc1`, the growth was 104%.

Take `COc1cccc(-c2nn(-c3ccccc3)cc2-c2ccnc(NCCCNC(=O)c3ccccc3)c2)c1`: the growth was 23.8%.

In the case of `C[C@@H]1CN(c2nc3c(cc2F)c(=O)c(C(=O)O)cn3C(C)(C)C)C[C@H](C)N1`, the growth is 97%.

In the case of `CCC(=O)Nc1ccc(-c2nc(-c3cccc(OC)c3)c(-c3ccnc(Br)c3)[nH]2)cc1`, the growth is 49.5%.

With `Cc1cc(C(=O)Nc2ncnc3nc[nH]c23)no1`, the growth was 91.1%.

As for `Nc1nc(N)c2c(n1)NC1(C=C(O)c3ccccc31)C1=C(N2)c2ccccc2C1=O` (configuration not stated), the growth was 71%.

In the case of `Cn1nc(C(F)(F)F)c(-c2ccc(Cl)c(C(F)(F)F)c2)c1-c1ccc(OCc2ccc(Cl)cc2)cc1O`, the growth is 9.3% (active).

In the case of `Cn1c2c(c3ccccc31)CCN1C[C@@H]3CCCC[C@H]3C[C@@H]21`, the growth was 2.52% (active).

Turning to `COc1ccc(C2=Nc3c(N)nc(N)nc3NC(c3cccc(Nc4ccnc5cc(C(F)(F)F)ccc45)c3)C2)cc1` (configuration not stated), the growth is 81.6%.

Consider `O=C(Cn1cc(CO)nn1)Nc1nc2ccccc2s1`, for which the growth was 97.1%.

Take `CC(=O)CCS(=O)c1ccccc1` (configuration not stated): the growth was 97.4%.

Turning to `COc1cc2c(cc1OCCCN1CCN(CCCn3c4ccccc4c4ccccc43)CC1)N=C[C@@H]1CCCN1C2=O`, the growth is -44.8% (active).

For the compound `COc1cc(-c2n/c(=C\c3c(O)[nH]c4ccc(Cl)cc34)cc3c2=Nc2ccccc2-3)cc(OC)c1OC`, the growth is 48.3%.

Consider `C=C(C)[C@@H]1CC[C@]2(C(=O)N3CCN(C)CC3)CC[C@]3(C)[C@H](CC[C@@H]4[C@@]5(C)CCC(=O)C(C)(C)[C@@H]5CC[C@]43C)[C@@H]12`, for which the growth was 60.1%.

Regarding `COc1cc(NS(C)(=O)=O)ccc1Nc1c2ccc(Cl)cc2nc2c(OC)cccc12`, the growth is -30.1% (active).

For the compound `Nc1nc(Cn2c(-c3nonc3N)nc3ccccc32)nc(N2CCCCC2)n1`, the growth was 82.2%.

For the compound `COc1cccc(C2CC(=O)Nc3cc4c(cc32)OCO4)c1OC` (configuration not stated), the growth is 93.7%.

Regarding `O=C(Cn1nnc2ccccc21)N/N=C/c1ccccc1F`, the growth is 107%.

Regarding `COc1ccc(CC(C)=C(c2ccc(OCCN(C)C)cc2)c2ccc(OCCN(C)C)cc2)cc1`, the growth is 41.3%.

For the compound `C=C(C)[C@@H]1CC[C@]2(COC(=O)c3cccnc3)CC[C@]3(C)[C@H](CC[C@@H]4[C@@]5(C)CCCN(C(=O)c6cccnc6)C(C)(C)[C@@H]5CC[C@]43C)[C@@H]12`, the growth is 11.6%.

As to `Nc1ncnc2c1C(c1ccc(Br)cc1)c1sc3c(F)cccc3c1O2` (configuration not stated), the growth is 119%.

For the compound `COc1ccc2cc1Oc1ccc(cc1)C[C@H]1c3c(cc4c(c3Oc3cc5c(cc3OC)CCN(C)[C@@H]5C2)OCO4)CCN1C`, the growth was 36.3%.

As for `CCC(CC(C)C)Nc1ccc(NC(CC)CC(C)C)cc1` (configuration not stated), the growth was 35.3%.

Regarding `C=C1C(=O)O[C@H]2[C@H]1CC/C(C=Nc1c(N)cc(C(F)(F)F)cc1Br)=C\CC[C@@]1(C)O[C@@H]21`, the growth was -13.1% (active).
